Assay outcomes as filed in PubChem BioAssay.
The list is not random: actives were taken first. Their share in the collection is about 0.82%.
PrPC TRFRET = inhibitors of human cell surface prion protein PrPC; inhibition, % at 13.8 µM; hit rate 0.43% among 370,000; TR-FRET read-out; in the data active means inhibition above about 24%; further: 0% = median of the test wells and 100% = reference compound wells
TcdB inh = blocks C. difficile toxin B glycohydrolase activity; hit rate 0.24% among 350,000; inhibition, % at 9.99 µM; AID 652162; P18177; TcdB glycohydrolase enzymatic assay, plate reader; in the data active means inhibition above about 10%
VHR inh abs = inhibitors of human VHR1 phosphatase (DUSP3) | P51452 | recombinant VHR phosphatase, pNPP absorbance | inhibition, % at 13.3 µM | hit rate 0.52% among 290,000 | AID 1654; in the data active means inhibition above about 50%
Target sequence (P51452 whole entry, looked up): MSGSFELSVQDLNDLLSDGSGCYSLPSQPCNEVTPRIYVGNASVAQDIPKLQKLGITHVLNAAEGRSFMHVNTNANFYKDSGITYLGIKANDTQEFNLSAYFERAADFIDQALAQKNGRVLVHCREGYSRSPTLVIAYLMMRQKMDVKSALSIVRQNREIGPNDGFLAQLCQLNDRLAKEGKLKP
Starred values were filed as active, the others as inactive.

COc1ccc(S(=O)(=O)N2CCOC23CCN(C(=O)c2c(F)cccc2Cl)CC3)cc1 was read as PrPC TRFRET 5.5, TcdB inh 6.9 and VHR inh abs -9.0.
C[C@H](NC(=O)C[C@@H]1C[C@@H]2c3cc(NC(=O)c4cccnc4)ccc3O[C@@H]2[C@H](CO)O1)c1ccccc1 was read as TcdB inh -0.3.
`CCC1(C)NC(C(=O)O)Cc2c1[nH]c1ccccc21` (configuration not stated) gave PrPC TRFRET -5.7, TcdB inh 0.9 and VHR inh abs 59.7*.
Cc1ccc(S(=O)(=O)N(C)C[C@@H]2OCCCC[C@H](C)Oc3ccc(NC(=O)Nc4ccc(F)cc4)cc3C(=O)N([C@@H](C)CO)C[C@H]2C)cc1 was read as TcdB inh -6.4.
For Cc1c(C(=O)N2CC(C)OC(C)C2)[nH]c2ccc(Br)cc12 (configuration not stated) the results were PrPC TRFRET 27.6*, TcdB inh 0.1 and VHR inh abs -4.7.
CCn1cc(Br)c(C(=O)Nc2ccccc2C(=O)OC)n1 was read as PrPC TRFRET 6.4, TcdB inh 1.2 and VHR inh abs 9.6.
`CO[C@@H]1CN(C)C(=O)c2cc(NC(=O)Nc3cccc(F)c3)ccc2OC[C@H](C)N(C)C[C@H]1C` gave TcdB inh -0.6.
For COc1ccc2c3c(n(C)c2c1)[C@H](CO)N(C(C)=O)CC31CN(C(=O)C2CCOCC2)C1 the results were TcdB inh -0.5.
COCC(=O)Nc1ccc2c(c1)OC[C@@H](C)N(Cc1ccccc1F)C[C@H](C)[C@@H](OC)CN(C)C2=O was read as TcdB inh -1.3.
Screening COc1cc(/C=C/C(=O)N2C(=O)c3cccc(N)c3C2=O)cc(OC)c1OC returned PrPC TRFRET -1.2, TcdB inh 0.0 and VHR inh abs 55.4*.
For Clc1ccc(/C=N/Nc2nn[nH]n2)cc1 the results were PrPC TRFRET -2.8 and VHR inh abs 53.8*.
`CO[C@H]1CN(C)C(=O)c2cc(NC(=O)c3cc(C)on3)ccc2OC[C@@H](C)N(C)C[C@H]1C` gave TcdB inh -0.6.
For O=C(Nc1ccc2c(c1)OCCO2)c1ccc(Br)c(S(=O)(=O)N2CCOCC2)c1 the results were PrPC TRFRET 13.2 and VHR inh abs 8.2.
CCCNC(=O)N1CC[C@@H]2[C@@H](CO)N(C)c3ccc(-c4ccccc4)cc3[C@@H]21 was read as TcdB inh 10.6*.
`CCOc1ccccc1OCC(=O)Nc1cc(C)on1` gave PrPC TRFRET -3.7 and TcdB inh -0.4.
C[C@H]1CN([C@@H](C)CO)C(=O)c2cc(C#CC3(O)CCCC3)cnc2O[C@@H]1CN(C)C(=O)C1CCC1 was read as TcdB inh -0.7.
C[C@H](CO)N1C[C@H](C)[C@@H](CN(C)C(=O)CN(C)C)Oc2cc(C#Cc3ccc(F)cc3)ccc2S1(=O)=O was read as TcdB inh 0.8.
`COC(=O)c1ccc(OC(=O)c2ccc(OC)cc2)c(OC)c1` gave PrPC TRFRET -2.9, TcdB inh 11.2* and VHR inh abs 6.0.
`COc1cccc(NC(=O)N2C[C@H](O)COC[C@H]3O[C@@H](CC(=O)NC4Cc5ccccc5C4)CC[C@@H]32)c1` gave TcdB inh 0.1.
Screening C[C@@H]1CN([C@H](C)CO)C(=O)Cc2cc(NC(=O)C3CC3)ccc2O[C@@H]1CN(C)CC1CCCCC1 returned TcdB inh -1.4.
`Cc1ccc(/C=C(\C#N)C(=O)Nc2ccccn2)o1` gave PrPC TRFRET -10.1, TcdB inh 17.2* and VHR inh abs 16.6.
Screening Cc1cc(C(=O)NNc2ccc(C)c(C)c2)no1 returned PrPC TRFRET 11.8, TcdB inh 60.7* and VHR inh abs 13.1.
`COc1cccc(S(=O)(=O)Nc2ccc3c(c2)OC[C@@H](C)NC[C@H](C)[C@@H](OC)CN(C)C3=O)c1` gave TcdB inh -5.3.
For C[C@H](CO)N1C[C@H](C)[C@H](CN(C)S(=O)(=O)c2ccc(F)cc2)OCCCC[C@H](C)Oc2ccc(NS(=O)(=O)c3ccccc3)cc2C1=O the results were TcdB inh 1.5.
Screening CCOC(=O)CNC(=O)CNC(=O)c1ccc(OC(C)C)cc1 returned PrPC TRFRET 6.3, TcdB inh 0.3 and VHR inh abs 5.4.
Screening COc1ccnc2c1c(=O)n(Cc1c(F)cccc1Cl)c(=O)n2C returned PrPC TRFRET -2.2, TcdB inh 0.7 and VHR inh abs 50.4*.
COc1cccc(C(=O)Nc2ccc3c(c2)C(=O)N(C)[C@@H]2CC[C@H](CC(=O)NCCCN4CCOCC4)O[C@@H]2CO3)c1 was read as TcdB inh 12.4*.
